In PubChem BioAssay (EPA / NIEHS):
Calls of active or inactive are those of the source. How the source made its calls: active means hit-call score of the fitted dose curve at least 0.9, where 1 is the maximum; inactive means score below 0.9.

assay: APR_HepG2_CellLoss_1hr: Apredica 1-hour HepG2 Assay for Cell Loss (AID 2282668); details: high-content imaging;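 further: curves fitted both ways against DMSO so gain or loss of cells counts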
Method: APR_HepG2_1hr is a cell-based, multiplexed-readout assay that uses HepG2, a human liver cell line, with measurements taken at 1 hour after chemical dosing in a 384-well plate.APR_HepG2_CellLoss_1hr is one of 10 assay component(s) measured or calculated from the APR_HepG2_1hr assay. It is designed to make measurements of cell number, a form of viability reporter, as detected with fluorescence intensity signals by HCS Fluorescent Imaging technology.Data from the assay component APR_HepG2_CellLoss_1hr was analyzed into 1 assay endpoint. This assay endpoint, APR_HepG2_CellLoss_1hr, was analyzed with bidirectional fitting relative to DMSO as the negative control and baseline of activity. Using a type of viability reporter, measures of all nuclear dna for gain or loss-of-signal activity can be used to understand the viability at the cellular-level. Furthermore, this assay endpoint can be referred to as a secondary readout, because this assay has produced multiple assay endpoints where this one serves a viability function. To generalize the intended target to other relatable targets, this assay endpoint is annotated to the cell cycle intended target family, where the subfamily is proliferation.
Cells were treated with dimethyl sulfoxide (DMSO) as a solvent control at a final concentration of 0.5% v/v or with compounds in DMSO with a resulting final DMSO concentration of 0.5% v/v. Compound treatment was done at concentrations of 0.39, 0.78, 1.56, 3.12, 6.24, 12.5, 25, 50, 100, and 200 uM in duplicate on each plate. Cells were treated with compounds for 1, 24, or 72 hr. Carbonyl […] m-chloro-phenylhydrazone (CCCP) and taxol were used as positive controls for mitochondrial function and cytoskeletal stability, respectively; DMSO served as the negative control for this experiment. Cells were fixed by the direct addition of 50 uL formaldehyde in Hank's Balanced Salt Solution (HBSS) to a final concentration of 3.7%. After incubation in the fixation medium for 30 min at room temperature (293-298 K), cells were rinsed twice with HBSS and treated with cell permeabilization buffer (16 uL of 0.5% Triton X-100) for 10 min at room temperature (293-298 K) before labeling. For mitochondrial membrane potential and mitochondrial measurements, pre-fixed cells were incubated with 50 uL of MitoTracker Red CMXRos (Invitrogen) at a concentration of 250 nM for 30 min before fixation. In the remaining cases, post-fixed cells were labeled by incubation with a multiplexed mixture of primary antibodies in HBSS for 60 min at room temperature (293-298 K) to detect immunoreactivity of c-Jun (1:500), phospho-histone H3 (1:100), phospho-histone H2A.x (1:200), p53 (1:400), alpha-tubulin (1:200) and Hoechst 33342 (2 ug/mL). Cells were labeled for multiplexed imaging on two separate plates: a) Hoechst 33342, MitoTracker Red, phospho-histone H3, and alpha-tubulin, and b) Hoechst 33342, phospho-histone H2A.x, and c-Jun. A final rinse with HBSS (50 uL) was performed before analysis. The primary and secondary antibodies for the proteins were phospho-histone H3 (rabbit anti-phospho-histone H3 and FITC-donkey anti-rabbit IgG), phospho-histone H2A.x (mouse anti-phospho-histone H2A.x and FITC-donkey anti-mouse IgG), c-Jun (rabbit anti-phospho-c-Jun and Cy3-donkey anti-rabbit IgG), p53 (sheep anti-p53 and Cy5-donkey anti-sheep IgG), alpha-tubulin (mouse anti-alpha-tubulin and Cy5-donkey anti-mouse IgG). These antibodies are available as the CellCiphr HepG2 assay kit (Millipore).Digital images of each well were captured using a Cellomics ArrayScan VTI (Thermo Scientific Cellomics) (0.8 NA objective, 0.63x optical coupler, and XF-93 filter set) at 20x magnification. The images were acquired using the autofocus feature of the ArrayScan instrument, which entails the following steps. First, the camera focuses on channel 1 (Hoechst 33342), where nuclei are identified. Second, a Z offset of 1 um is used for capturing mitochondria (MitoTracker Red). […]

Structure (SMILES) | outcome | AC50
CCCCSP(=O)(SCCCC)SCCCC | inactive | –
Nc1nc(N)nc(NC2CC2)n1 | inactive | –
Cc1ccn2nc(S(=O)(=O)Nc3c(F)cccc3F)nc2n1 | inactive | –
C#CC(C)(C)NC(=O)c1cc(Cl)cc(Cl)c1 | inactive | –
CCOP(=S)(OCC)SCCSCC | inactive | –
C=C(C)[C@H]1Cc2c(ccc3c2O[C@@H]2COc4cc(OC)c(OC)cc4[C@@H]2C3=O)O1 | inactive | –
CC[C@H](C)[C@H]1O[C@]2(C=C[C@@H]1C)C[C@@H]1C[C@@H](C/C=C(\C)[C@@H](O[C@H]3C[C@H](OC)[C@@H](O[C@H]4C[C@H](OC)[C@@H](NC)[C@H](C)O4)[C@H](C)O3)[C@@H](C)/C=C/C=C3\CO[C@@H]4[C@H](O)C(C)=C[C@@H](C(=O)O1)[C@]34O)O2 | – | 16.5 µM (active)
C[N+]1(C)CCCCC1 | inactive | –
COP(=O)(OC)C(O)C(Cl)(Cl)Cl (stereo not given) | inactive | –
CCC(=O)Nc1ccc(Cl)c(Cl)c1 | inactive | –
CC(C)N(C(=O)SCC(Cl)=C(Cl)Cl)C(C)C | inactive | –
CC(Oc1cccc(Cl)c1)C(=O)O (stereo not given) | inactive | –
C#CCC1=C(C)C(OC(=O)C2C(C=C(C)C)C2(C)C)CC1=O (stereo not given) | inactive | –
CN(C)[C@@H]1C(=O)C(C(N)=O)=C(O)[C@@]2(O)C(=O)C3=C(O)c4c(O)cccc4[C@@](C)(O)[C@H]3[C@H](O)[C@@H]12 | inactive | –
CCCCOC(=O)[C@@H](C)Oc1ccc(Oc2ccc(C#N)cc2F)cc1 | inactive | –
CCOP(=S)(OCC)Oc1ccc([N+](=O)[O-])cc1 | inactive | –
Cc1nn(-c2cc(NS(C)(=O)=O)c(Cl)cc2Cl)c(=O)n1C(F)F | inactive | –
CC1=NNC(=O)N(/N=C/c2cccnc2)C1 | inactive | –
O=[N+]([O-])c1cc(C(F)(F)F)c(Cl)c([N+](=O)[O-])c1Nc1ncc(C(F)(F)F)cc1Cl | – | 94.8 µM (active)
Cc1cc(C2CC2)nc(Nc2ccccc2)n1 | inactive | –

Structure (SMILES) | outcome | AC50
COP(=O)(NC(C)=O)SC (stereo not given) | inactive | –
CCOP(=O)(NC(C)C)Oc1ccc(SC)c(C)c1 (stereo not given) | inactive | –
CCOP(=S)(Oc1cnc(C(C)(C)C)nc1)OC(C)C (stereo not given) | inactive | –
CC(COc1ccc(Oc2ccccc2)cc1)Oc1ccccn1 (stereo not given) | inactive | –
CCc1cccc(C)c1N(C(=O)CCl)C(C)COC (stereo not given) | inactive | –
CC1(C(=O)Nc2ccc(O)c(Cl)c2Cl)CCCCC1 | inactive | –
CNC(=O)ON=C(SC)C(=O)N(C)C | inactive | –
COP(=O)(OC)OC(Br)C(Cl)(Cl)Br (stereo not given) | inactive | –
CSc1nnc(C(C)(C)C)c(=O)n1N | inactive | –
CCc1cnc(C2=NC(C)(C(C)C)C(=O)N2)c(C(=O)O)c1 (stereo not given) | inactive | –
FC(F)C(F)(F)OCC(Cn1cncn1)c1ccc(Cl)cc1Cl (stereo not given) | inactive | –
C[Si](Cn1cncn1)(c1ccc(F)cc1)c1ccc(F)cc1 | inactive | –
COc1ccc(C(=CC(=O)N2CCOCC2)c2ccc(Cl)cc2)cc1OC | inactive | –
CCCSP(=O)(OCC)Oc1ccc(Br)cc1Cl (stereo not given) | inactive | –
CCOC(=O)COc1cc(-c2nn(C)c(OC(F)F)c2Cl)c(F)cc1Cl | inactive | –
Nc1c(Cl)cc([N+](=O)[O-])cc1Cl | inactive | –
CC(=NC#N)N(C)Cc1ccc(Cl)nc1 | inactive | –
CCCOCC(=Nc1ccc(Cl)cc1C(F)(F)F)n1ccnc1 | inactive | –
CC(C)=CC1C(C(=O)OCN2C(=O)C3=C(CCCC3)C2=O)C1(C)C (stereo not given) | inactive | –
S=C1NCCN1 | inactive | –
